# From the supplement of paper PMC12636033
# ± gives the standard deviation of the averaged measurements. Whole data set: some 33,000 sequences, median “E-score (rank enrichment, -0.5 to 0.5)” near -0.0028, cut for the highest 2% near 0.23. For the sample, the highest values were picked, then their nearest neighbours and some sequences at random.
# Test system: 2Sb-muMax20 (muMax20 with two 1,3-bis(methyl)benzene Cys staples, A13C/A17C and Q88C/A92C, C-terminal Lys)
# Assay: PBM 8-mer E-score (E-score (rank enrichment, -0.5 to 0.5)); higher = stronger preferential binding
# Experimental: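 Protein binding microarray (universal PBM chip covering all 10-mers in fixed probe flanks) with chemically synthesized human Max(13-93) bHLH-LZ analogs (not full-length Max) bearing noncanonical residues (hArg, Tha, Aib, Nle at 65) and aromatic Cys staples. Read-out per 8-mer (and its reverse complement): E-score (rank-based enrichment, -0.5 to 0.5) and Z-score of median probe intensity.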
row,Sequence,PBM 8-mer E-score
1,AAACCGGG,0.0468 ± 0.0036
2,GGCCCCAA,0.134 ± 0.045
3,AGACGTAC,-0.0467 ± 0.078
4,CTATTAGC,0.0397 ± 0.078
5,ATTTTCCC,0.17 ± 0.024
6,GCCCTTGA,-0.0328 ± 0.041
7,ACCCCATA,0.147 ± 0.013
8,CCGGTATC,-0.171 ± 0.092
9,CCCATAAG,0.277 ± 0.06
10,ACTACCCC,0.214 ± 0.047
11,ATACGTGA,0.0108 ± 0.014
12,CCCCTTCC,-0.0525 ± 0.1
13,CGGGTTAA,-0.0694 ± 0.12
14,AGCCCACC,-0.043 ± 0.018
15,AGCCTGCC,-0.0253 ± 0.013
16,CTAATCAC,0.14 ± 0.0037
17,ACGTCGGC,0.0307 ± 0.079
18,AAGGTACT,-0.0359 ± 0.027
19,ACGCGCGT,0.3355 ± 0.0029
20,ATAATGTG,0.159 ± 0.037
21,CCACGTGC,0.376 ± 0.054
22,CACAGTAG,-0.0155 ± 0.0072

row,Sequence,PBM 8-mer E-score
1,ACAATCTC,0.149 ± 0.018
2,ATAAGAAT,0.104 ± 0.022
3,CACGTGAG,0.186 ± 0.016
4,ATGGACCG,-0.222 ± 0.029
5,AGATAACG,0.259 ± 0.041
6,CTGCTCTC,-0.0222 ± 0.021
7,GCTAATTA,0.235 ± 0.039
8,ATCCACAA,0.0617 ± 0.059
9,ATTTTACC,0.147 ± 0.025
10,AGCGCCCC,-0.0138 ± 0.11
11,GGTGGGTA,0.282 ± 0.063
12,ATTCATTG,0.0825 ± 0.018
13,CATAGCTA,0.17 ± 0.065
14,CAGTATCC,0.0515 ± 0.025
15,ACCGTCCG,-0.254 ± 0.034
16,GCATCTGA,-0.135 ± 0.0046
17,CATGTACA,0.125 ± 0.1
18,AAAATGAC,0.134 ± 0.0081
19,ATTAAATA,0.208 ± 0.023
20,CGTGGAAG,0.0947 ± 0.13
21,AATGAGGC,0.0433 ± 0.059
22,ATTCCCCA,0.345 ± 0.0051

row,Sequence,PBM 8-mer E-score
1,CACGCGGG,0.115 ± 0.007
2,ACACATGA,-0.0128 ± 0.068
3,GGCCCATA,-0.0795 ± 0.036
4,AGCTATTA,0.251 ± 0.019
5,GGTTCGCA,-0.146 ± 0.0032
6,AATTGCTA,0.268 ± 0.048
7,ATAAATAC,0.288 ± 0.028
8,AACTGTGA,-0.0892 ± 0.026
9,ACAACCAG,0.144 ± 0.037
10,AACATAAC,0.202 ± 0.012
11,CGCCCCAC,0.253 ± 0.11
12,CGAATCAG,-0.163 ± 0.065
13,ATGAGGGC,0.0989 ± 0.0016
14,AATTAGCC,-0.107 ± 0.095
15,AAACAGAT,-0.0777 ± 0.083
16,GCGCGCGA,0.0594 ± 0.082
17,CGTGGGGA,0.0752 ± 0.016
18,TTACCCAA,0.26885 ± 6.4e-05
19,TAAATTCA,0.111 ± 0.075
20,CCGAATTA,-0.0865 ± 0.076
21,AATCCCAA,0.158 ± 0.025
22,GCCGCCCA,-0.145 ± 0.07

row,Sequence,PBM 8-mer E-score
1,ACGTGGCA,0.114 ± 0.049
2,AATGAAGA,0.0161 ± 0.012
3,ACCGCTTC,-0.17 ± 0.019
4,AGTAGGGA,0.0636 ± 0.013
5,AGAACAAA,0.13 ± 0.046
6,ACCACCCA,0.073 ± 0.062
7,ATGCATTA,0.311 ± 0.01
8,CCCCCTAA,-0.037 ± 0.031
9,AACCACGC,-0.0289 ± 0.036
10,AATTGATG,0.196 ± 0.013
11,CAGCCTCG,-0.0714 ± 0.034
12,AACGCCGT,-0.116 ± 0.032
13,CTATCTTC,0.0336 ± 0.054
14,AAAATCCA,0.232 ± 0.0091
15,TAGGGGCA,0.267 ± 0.013
16,TCACTGAA,0.0386 ± 0.03
17,GTGCATTA,0.0825 ± 0.077
18,AACCTATA,0.0842 ± 0.034
19,TAGCAATA,-0.02 ± 0.012
20,ACTCCCCA,0.309 ± 0.0089
21,GATGCGTA,0.126 ± 0.054
